In all, about 18,000 sequences were measured (“TetR repression strength (sort-seq, GFP reporter)”: median about 0.23, highest 2% from about 0.68 on). For the sample, the highest values were picked, then their nearest neighbours and some sequences at random.

TetR (class B, Tn10), sequence (P04483 whole entry): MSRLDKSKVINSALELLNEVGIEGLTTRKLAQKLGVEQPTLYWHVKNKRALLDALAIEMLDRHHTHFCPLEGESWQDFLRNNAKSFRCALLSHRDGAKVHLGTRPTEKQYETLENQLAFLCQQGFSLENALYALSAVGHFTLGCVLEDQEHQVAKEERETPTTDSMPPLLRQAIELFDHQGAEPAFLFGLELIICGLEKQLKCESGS

The assay addresses TetR (class B, Tn10) (UniProt P04483). Nature of the assay: TetR repression strength (sort-seq, GFP reporter) (relative to tetO2 = 1); higher = stronger repression. As to conditions: E. coli. The procedure, abridged:
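Repression strength was calculated by subtracting the read-weighted mean bin from the top bin index plus one and dividing by the unaltered operator's value. The plasmid library was low-copy in E. coli SIG10-MAX, with eight randomized operator positions between a constitutive promoter and sfGFP and constitutive TetR. Cultures grew 5 h at 37 °C in LB containing 50 µg/mL chloramphenicol before 10^6 cells were sorted by FACS into 13 fluorescence bins, each sequenced on Illumina. Three independent transformations were averaged for members having ≥30 reads in all replicates and a CV ≤0.5.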
As for TCCCGAGTAGTGGAGGAGA, the TetR repression strength was determined as 0.155. In turn, TCCCGAGCAGTGAGAGAGA yielded a TetR repression strength of 0.689. For the sequence TCCCGTAAAGTTCATGAGA, the TetR repression strength was found to be 1.21. TCCCCTCTAGTGGCCGAGA returned a TetR repression strength of 0.17. Turning to TCCCGAACAGTGTAGGAGA, the TetR repression strength was 0.0968. For TCCCTTACAGTCTACGAGA, the TetR repression strength stood at 0.405.

For the sequence TCCCTTGAAGTGGGTGAGA, the TetR repression strength came out at 0.165.

For TCCCGAGCAGTGCTAGAGA, the TetR repression strength came to 0.661. Consider TCCCGTTCAGTATGGGAGA, for which the TetR repression strength worked out at 0.106. In the case of TCCCATCCAGTCAAGGAGA, the TetR repression strength came out at 0.595. For the sequence TCCCTGTCAGTAATCGAGA, the TetR repression strength was 0.535.

TCCCGGCTAGTAGTTGAGA displayed a TetR repression strength of 0.295.

Consider TCCCGGACAGTCGTCGAGA, for which the TetR repression strength worked out at 0.892. For TCCCCCTGAGTAGTAGAGA, the TetR repression strength came to 0.207. Turning to TCCCTTAAAGTACTCGAGA, the TetR repression strength stood at 1.16. On to TCCCTTTGAGTCGCAGAGA, for which the TetR repression strength came to 0.386.

As to TCCCTGGGAGTTTAGGAGA, the TetR repression strength is 0.302. As for TCCCTAGCAGTCTTCGAGA, the figure is 0.495. TCCCTTGGAGTGATAGAGA displayed a TetR repression strength of 0.384. Turning to TCCCGGGCAGTAGGCGAGA, the TetR repression strength worked out at 1.05. The sequence TCCCTTTCAGTCCCAGAGA gave a TetR repression strength of 0.0305. Regarding TCCCGAGCAGTTAGAGAGA, the TetR repression strength was 0.202. As to TCCCCATTAGTATTCGAGA, the TetR repression strength worked out at 0.24. TCCCTGAGAGTTCGCGAGA came in with a TetR repression strength of 0.0305.

TCCCTTAGAGTGGTCGAGA: the TetR repression strength is 0.215.

In turn, TCCCACCGAGTGATCGAGA displayed a TetR repression strength of 0.405.

TCCCTATCAGTCACCGAGA: the TetR repression strength amounted to 0.789.

The sequence TCCCCGCCAGTAAAAGAGA had a TetR repression strength of 0.389. TCCCTCATAGTGGGTGAGA returned a TetR repression strength of 0.0921. Consider TCCCGTAAAGTTCAAGAGA, for which the TetR repression strength is 0.415. The sequence TCCCTAATAGTGATAGAGA showed a TetR repression strength of 0.614. Turning to TCCCGTTAAGTCGCGGAGA, the TetR repression strength worked out at 0.391. TCCCTTCGAGTGATTGAGA yielded a TetR repression strength of 0.73. As for TCCCAGTGAGTCTTTGAGA, the figure is 0.339; as for TCCCCGAAAGTCGCGGAGA, 0.128; as for TCCCTAATAGTCCTCGAGA, 0.385.

As to TCCCTTTCAGTTTGGGAGA, the TetR repression strength is 0.925. As for TCCCGGTTAGTTGAGGAGA, the TetR repression strength came out at 0.12. For TCCCATCTAGTGTGGGAGA the value was 1.06; for TCCCTCGGAGTTGGTGAGA, 0.237; for TCCCTGTTAGTTTGTGAGA, 0.4.

In turn, TCCCTGTCAGTGAGCGAGA registered a TetR repression strength of 0.341. For the sequence TCCCGGTAAGTGGGTGAGA, the TetR repression strength turned out to be 0.141. For TCCCTGGGAGTGTGTGAGA the value was 0.182; for TCCCTCCAAGTGGGAGAGA, 0.14. As for TCCCATCTAGTATCGGAGA, the TetR repression strength was found to be 0.908. TCCCGCCAAGTGCGCGAGA: the TetR repression strength amounted to 0.258. In the case of TCCCCTGGAGTTTGGGAGA, the TetR repression strength amounted to 0.286. TCCCATTTAGTCTGTGAGA yielded a TetR repression strength of 0.192. TCCCCTGAAGTGGCAGAGA displayed a TetR repression strength of 0.204. In the case of TCCCGACGAGTAGTGGAGA, the TetR repression strength was 0.171. TCCCTTTTAGTATACGAGA returned a TetR repression strength of 0.242.

As for TCCCGTGTAGTAAGTGAGA, the TetR repression strength is 0.313. For TCCCTTTCAGTGAGAGAGA the value was 0.566. In the case of TCCCGGAGAGTATAAGAGA, the TetR repression strength was 0.289. As for TCCCTTAGAGTGAGGGAGA, the figure is 0.0732; as for TCCCAAAAAGTTCCGGAGA, 0.0327; as for TCCCTAACAGTGTTCGAGA, 0.305. In turn, TCCCGGGAAGTAGCTGAGA yielded a TetR repression strength of 0.647. For TCCCTCTCAGTTATAGAGA the value was 0.716.

Sequence TCCCCTTGAGTGTTTGAGA displayed a TetR repression strength of 0.302.

As for TCCCGTCTAGTTTGCGAGA, the TetR repression strength worked out at 0.277.

On to TCCCTCAGAGTGGACGAGA, for which the TetR repression strength stood at 0.314.

Regarding TCCCAGGCAGTTGAGGAGA, the TetR repression strength was found to be 0.216. As for TCCCGGAGAGTGTATGAGA, the TetR repression strength was found to be 0.188. Sequence TCCCGGTCAGTGCTAGAGA came in with a TetR repression strength of 0.638. As for TCCCGATGAGTTAGCGAGA, the figure is 0.201; as for TCCCTCAGAGTAAAGGAGA, 0.218.

For the sequence TCCCCGTCAGTGTGCGAGA, the TetR repression strength came to 0.333. For TCCCTACTAGTCCTCGAGA the value was 1.12; for TCCCTTGGAGTAGGGGAGA, 0.274. TCCCCAGTAGTCCCTGAGA displayed a TetR repression strength of 0.945. For TCCCGTTCAGTGCGAGAGA the value was 0.0532; for TCCCAGGGAGTAGTTGAGA, 0.0889. For TCCCGGATAGTGACCGAGA, the TetR repression strength is 0.131. Consider TCCCTCTGAGTCGAAGAGA, for which the TetR repression strength came to 0.0537. In turn, TCCCCCACAGTGGATGAGA displayed a TetR repression strength of 0.294. With TCCCGTCTAGTTTCCGAGA, the TetR repression strength turned out to be 0.169. TCCCTCTCAGTTAGAGAGA: the TetR repression strength is 0.726. As to TCCCCAGGAGTGATAGAGA, the TetR repression strength was 0.339.

For TCCCGGGAAGTCCTCGAGA, the TetR repression strength was determined as 0.985. For TCCCATTCAGTGATAGAGA, the TetR repression strength stood at 0.707. TCCCTCGTAGTGTTTGAGA: the TetR repression strength was 0.362.

Regarding TCCCGAGAAGTGATAGAGA, the TetR repression strength came out at 0.425. Turning to TCCCTAAAAGTACAGGAGA, the TetR repression strength was 0.262. TCCCTGTCAGTACAGGAGA displayed a TetR repression strength of 0.118. TCCCGCGGAGTCACTGAGA registered a TetR repression strength of 0.415. The sequence TCCCCTTGAGTATGTGAGA yielded a TetR repression strength of 0.409.

The sequence TCCCTTAAAGTGAAGGAGA showed a TetR repression strength of 0.097. Take TCCCGTTGAGTATTTGAGA: the TetR repression strength worked out at 0.329. TCCCTGGCAGTTCATGAGA showed a TetR repression strength of 0.199. For TCCCGTCTAGTTAGTGAGA, the TetR repression strength came to 0.719. Sequence TCCCCGCCAGTTGGCGAGA yielded a TetR repression strength of 0.16. As for TCCCTATGAGTACGAGAGA, the figure is 0.291; as for TCCCACCGAGTGATAGAGA, 1.21. For TCCCCTATAGTGGTAGAGA the value was 0.84; for TCCCGGTGAGTGGACGAGA, 0.496. Take TCCCGCAGAGTTGGCGAGA: the TetR repression strength is 0.186.

As for TCCCGAGAAGTGAAAGAGA, the TetR repression strength came out at 0.0859. Take TCCCTGTGAGTGATAGAGA: the TetR repression strength came out at 0.456.

TCCCAACAAGTCGCAGAGA came in with a TetR repression strength of 0.281. In the case of TCCCGGTCAGTTCCTGAGA, the TetR repression strength came out at 0.26.

These data come from a collection of fitness landscapes (doi:10.1038/s41467-024-54723-y).
